# Among all 16,000 compounds or so, about 5,700 (36%) were called active. Another 24% or so got no clear call; they are omitted. The call rests on the fitted dose curve; in most records, active means well fitted curve in the direction sought with a large enough effect; inconclusive means small, poorly fitted or top-dose-only effect, or effect the other way; inactive means no such curve, though single readings can be large or run the other way. The list shows a part of the results.
# Molecular target: Cytochrome P450 1A2 (Homo sapiens) (UniProt P05177)
# Sequence (P05177 whole entry, looked up): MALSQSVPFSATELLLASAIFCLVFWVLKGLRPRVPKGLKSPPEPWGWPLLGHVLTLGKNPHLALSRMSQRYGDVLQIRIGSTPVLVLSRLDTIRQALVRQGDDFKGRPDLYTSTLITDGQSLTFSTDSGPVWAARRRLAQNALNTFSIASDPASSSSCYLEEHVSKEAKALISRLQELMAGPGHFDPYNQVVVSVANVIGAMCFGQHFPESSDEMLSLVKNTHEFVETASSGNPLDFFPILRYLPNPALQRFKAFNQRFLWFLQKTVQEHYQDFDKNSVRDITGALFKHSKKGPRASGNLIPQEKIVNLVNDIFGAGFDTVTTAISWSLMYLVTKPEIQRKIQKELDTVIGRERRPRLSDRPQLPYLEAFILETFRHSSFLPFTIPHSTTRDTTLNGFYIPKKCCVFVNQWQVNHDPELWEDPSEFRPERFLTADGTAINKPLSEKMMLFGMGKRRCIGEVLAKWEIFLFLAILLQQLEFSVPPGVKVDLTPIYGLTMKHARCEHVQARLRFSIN
# Test: Cytochrome panel assay with activity outcomes
# Conditions: recombinant CYP, pro-luciferin dealkylation, luminescence, p450-cyp1a2; series mostly up to 57.1 µM; activity, negative = inhibition: at the top concentration
# On the % scale 0 is the no-effect control and ±100 the full control effect.
Structure (SMILES),"activity, negative = inhibition",AC50
N[C@@H](Cc1c[nH]c2ccccc12)C(=O)O,-1.28% (inactive),
CC(C)CNC(=S)N1CCN(C)CC1,-8.21% (inactive),
CCN1C(=O)[C@H]2[C@H]3[C@H](O)[C@H](O)C/C(=N/OC[C@@H](C)[C@H](OCc4ccccc4)C(C)C)[C@@H]3CC[C@@H]2C1=O,-11.8% [at 11.4 µM] (inactive),
CC(C)CN1CC[C@@]2(CCCN(C(=O)c3csnn3)C2)C1,-16.6% (inactive),
O=C(OC[C@@H](O)CO)c1ccccc1Nc1ccnc2cc(Cl)ccc12,,5010 nM (active)
Cc1ccc(/C=C/C(=O)c2nc3ccccc3[nH]2)cc1,,1780 nM (active)
CSc1ccccc1NC(=O)CSCc1ccc(C)cc1,,7080 nM (active)
CCc1ccc(OCC(=O)NNC(=O)CSc2ncnc3sc(C)c(C)c23)cc1,-21.4% (inactive),
O=C(O)c1ccc2c3c1cccc3c(=O)n1c3ccccc3nc21,,15800 nM (active)
C(/C=C\c1ccccc1)=Nc1ccc2c(c1)Cc1ccccc1-2,,398 nM (active)
C[C@H]1CC[C@H]2C(=O)N3[C@H](c4ccc(Br)cc4)[C@@H](C)CC[C@H]3C(=O)N2[C@@H]1c1ccc(Br)cc1,-10.6% [at 11.4 µM] (inactive),
CS(=O)(=O)Nc1cccc(-c2ccc3ncnc(Nc4ccccc4)c3c2)c1,,1000 nM (active)
Cc1sc2ccccc2[n+]1CCC(=O)O,-3.71% [at 11.4 µM] (inactive),
Cc1cc(NC(=O)COC(=O)c2ccc(NS(=O)(=O)c3ccc(C)c(C)c3)cc2)no1,-13% (inactive),
CCOc1ccc2nc3cc(N=Nc4ccc(N)nc4N)ccc3c(N)c2c1,,794 nM (active)
Cc1nnc(S(=O)(=O)c2ccc(N=Nc3c(N)nc(N)nc3N)cc2)s1,-10.2% [at 2.29 µM] (inactive),
O=C(NCc1ccccc1Cl)C1CCN(S(=O)(=O)N2CCC3(CC2)OCCO3)CC1,-0.431% (inactive),
CN1CCCCC1=NCCCn1cnc2c1c(=O)n(C)c(=O)n2C,-12.6% (inactive),
O=C(NCCC[N+]1=CC=N[C@H]1c1ccccc1)N1CCCc2nc(-c3ccc(Br)cc3)ccc21,7.37% [at 11.4 µM] (inactive),
COc1ccc(Nc2nc(N3CCCCC3)c3ccccc3n2)cc1,,1780 nM (active)
CN(N=O)c1ccc(/C=C\c2ccnc3ccccc23)cc1,,158 nM (active)
COc1ccc(/C=C(/C#N)C(=O)Nc2cc(C)ccc2C)cc1C(=O)O,-0.1% (inactive),
Cc1noc(C)c1C(=O)N1CCC2(CC1)CN(c1ccccc1)C2,-18.7% (inactive),

Structure (SMILES),"activity, negative = inhibition",AC50
CCOc1ccc(C(=O)CCC(=O)O)cc1,-8.88% (inactive),
C/C(=N/Nc1nc(C)cc(=O)[nH]1)C(=O)O,-8.18% [at 11.4 µM] (inactive),
Cn1cccc1C(=O)N1CCC[C@@]2(CCN(Cc3cc(C(F)(F)F)cc(C(F)(F)F)c3)C2)C1,-13.9% (inactive),
CCNc1ncc2nc(CCc3ccccc3)c(=O)n(CCOC)c2n1,,2000 nM (active)
Nc1nc(-c2ccccc2)c(-c2ccccc2)c(-c2nc(N)nc(-c3ccccc3)c2-c2ccccc2)n1,-4.5% [at 11.4 µM] (inactive),
CCn1ncc(/C=C/C(=O)NCc2cn(C)nc2C)c1C,2.23% (inactive),
CC1(C)[C@@H]2CC[C@]1(C)[C@@H](OC(=O)CSC#N)C2,-18.3% [at 2.29 µM] (inactive),
CCOc1ccc(N2C(=O)/C(=C/c3cc(OC)c(OC)c(OC)c3)N(CC(=O)OC)C2=S)cc1,12.3% (inactive),
O=C1C(SCCO)=C(SCCO)C(=O)c2ccccc21,,631 nM (active)
Cc1sc(NC(=O)c2ccc(OCC(C)C)cc2)c(C(N)=O)c1-c1ccc(Cl)cc1Cl,5.63% (inactive),
COc1ccc2[nH]cc(CCNc3ncnc4ccc(-c5cccc(C#N)c5)cc34)c2c1,,2510 nM (active)
COc1ccc(Cc2nc3ccc(S(=O)(=O)N4CCOCC4)cc3[nH]2)cc1OC,-7.49% (inactive),
CCn1c2ccccc2c2cc(NC(=O)CSc3nnc(-c4ccc(OC)c(OC)c4)n3N)ccc21,,7080 nM (active)
COc1cc(/C=N/NC(=O)c2ccncc2)ccc1OC(=O)c1ccc([N+](=O)[O-])cc1,-4.43% (inactive),
Cc1ccc(NC(=O)/C(=C\c2ccc([N+](=O)[O-])cc2)NC(=O)c2ccccc2)cc1,-11% (inactive),
C#CCCCO/N=C1/C[C@@H](O)[C@@H](O)[C@@H]2[C@@H]3C(=O)N(Cc4ccccc4)C(=O)[C@H]3CC[C@H]12,0.662% [at 11.4 µM] (inactive),
CSc1nc(C)c(CCOC(=O)c2cccc(C)c2)c(=O)[nH]1,-10.3% (inactive),
CC(=O)NCCNc1nc(-c2ccc(N(C)C)cc2)nc2ccccc12,,3160 nM (active)
CC(C)c1ccccc1-n1c(SCC(=O)N2CCN(c3ccccc3)CC2)nnc1-c1cccnc1,-23.2% (inactive),
CCc1nc(SCC(=O)N2CCCc3ccccc32)c2oc3ccccc3c2n1,,1260 nM (active)
COCC(=O)N1CCC[C@@]2(CCN(Cc3ccccc3OC)C2)C1,6.76% (inactive),
O=C1CC(c2ccccc2)Cc2nc(N3CCc4ccccc4C3)ncc21 (configuration not stated),,3550 nM (active)
O=C(CC1CCCC1)Nc1ccc2c(c1)CCC2,,15800 nM (active)

Structure (SMILES),"activity, negative = inhibition",AC50
O=c1c[n+](CCCC[n+]2cc(=O)o[nH]2)[nH]o1,2.3% [at 11.4 µM] (inactive),
Nc1nc(SCC(=O)Nc2ccccc2Sc2ccc(Cl)cc2)n[nH]1,9.65% (inactive),
Cc1c(C(=O)Nc2nccs2)sc2nc(-c3cccs3)cc(C(F)(F)F)c12,,1580 nM (active)
COc1ccccc1/C=C/C(=O)c1ccc(Cl)cc1,,3550 nM (active)
CN1CCc2c(c3ccccc3n2Cc2ccccc2)C1,,5010 nM (active)
Cc1ccc(OCCOCCn2ccnc2)c(Br)c1,,282 nM (active)
CC1CCC(O)([C@](C)(C(=O)O)c2ccccc2)CC1 (some centres not stated),-4.6% [at 11.4 µM] (inactive),
C=CCSC1=Nc2sccc2C2=NC(=O)CN12,,1780 nM (active)
Nc1ccc(-c2nc3c(Cl)c(N)ccc3[nH]2)cc1,,794 nM (active)
O=C(Nc1ccccc1)c1cc([N+](=O)[O-])ccc1Cl,,631 nM (active)
Cc1cccc(CNc2nc(-c3cccnc3)nc3ccccc23)c1,,631 nM (active)
O=S(=O)(O)CCCc1cccc2ccccc12,-16.7% [at 2.29 µM] (inactive),
c1csc(CNc2ccnc(-c3ccoc3)n2)c1,,1000 nM (active)
Cc1cc(C)nc(NC(=O)c2cccc([N+](=O)[O-])c2C)n1,-3.25% (inactive),
Cc1ccc(NC(=S)NC2CCCC2)cc1,,15800 nM (active)
Cc1ccc(OCC(=O)N/N=C\c2c(C)n(C)c3ccccc23)c([N+](=O)[O-])c1,,562 nM (active)
COc1ccc([N+](=O)[O-])cc1NC1C2CC3CC(C2)CC1C3 (configuration not stated),-13.9% (inactive),
CC(=O)NCCNc1ncnc2ccc(-c3ccccc3C)cc12,,631 nM (active)
COc1cccc(N2C(=O)C(CC(=O)Nc3ccccc3)N(C3CCCCC3)C2=O)c1 (configuration not stated),-9.5% (inactive),
CCCC[C@@H]1CN2[C@H](c3ccc(Br)cc3)[C@H](C)CC[C@H]2C(=O)O1,3.25% [at 11.4 µM] (inactive),
Nc1nc(N)nc(CCCc2nc(N)nc(N)n2)n1,-16.3% [at 11.4 µM] (inactive),
Cc1ccccc1NC(=S)NC(=O)c1cc(-c2ccccc2)nc2ccccc12,,14100 nM (active)
CN(C)CCCn1c2ccccc2c2cnccc21,-20% [at 2.29 µM] (inactive),

Structure (SMILES),"activity, negative = inhibition",AC50
CC(C)OC(=O)c1cccc(C(=O)Oc2ccc(Br)cc2)n1,-28.5% (inactive),
Cc1ccc(C(=O)N/C(=C/C=C/c2ccccc2)C(=O)NCc2ccco2)cc1,-19.3% (inactive),
COc1ccc2c(c1)c(=O)oc1c(C)c(OCC(=O)N3CCc4ccccc4C3)ccc12,,2000 nM (active)
COC(=O)[C@@H]1CC[C@H](C)[C@@H](c2ccc(C)cc2)N1C(=O)c1ccc(/C=N\O[C@@H](C)CN2CCCc3nc(C)c(C)cc32)cc1,-8.09% [at 11.4 µM] (inactive),
O=C1Nc2ccc([N+](=O)[O-])cc2C1(O)N1CCCCCC1 (configuration not stated),-25.1% (inactive),
CN(C)c1ncnc2ccc(-c3cccnc3)cc12,,200 nM (active)
COc1ccc(O[C@H]2C=C[C@@H](c3ccccc3)O[C@H]2CO/N=C2/c3cc(OC)ccc3O[C@@H](c3cccc(OC)c3)[C@H]2O)cc1,1.3% [at 11.4 µM] (inactive),
CCn1c(SCC(=O)OC)nnc1C1CCCCC1,-14.9% (inactive),
CN(Cc1ccco1)c1ncncc1-c1ccc2c(c1)OCO2,,200 nM (active)
NCCCCCc1nnc(SCc2ccc(Cl)cc2Cl)o1,,11200 nM (active)
CC[C@@H](Nc1ncnc2nc[nH]c12)C(=O)O,-2.91% [at 11.4 µM] (inactive),
Cc1ccc(CNC(=O)[C@H]2C[C@@H]2[C@H](NP(=O)(c2ccccc2)c2ccccc2)c2ccccc2)c(F)c1F,-17.4% (inactive),
COc1ccc2[nH]cc(CCNc3nc(-c4ccc(C(=O)N(C)C)cc4)nc4ccccc34)c2c1,,15800 nM (active)
COc1ccccc1C1=NOC(COC(=O)c2ccc3ccccc3n2)C1 (configuration not stated),,14100 nM (active)
CCOc1cc(C2CC(=O)c3c(ccc4ccccc34)N2)ccc1O (configuration not stated),-10.8% (inactive),
COc1ccc(NC(=O)c2cc(-c3cccnc3)nc3ccc(C)cc23)cc1OC,-24.8% (inactive),
NCCSc1nc2ccccc2s1,,316 nM (active)
CCCCCCCCC(=O)N/N=C/c1cccc(Br)c1,,891 nM (active)
CC[N+](CC)(CC)CC,11.2% (inactive),
COc1ncc2nc(CCc3ccccc3)c(=O)n(C)c2n1,,5010 nM (active)
CN1CCN(CC(O)c2ccccc2)CC1 (configuration not stated),1.6% (inactive),
CCOC(=O)C[C@@H](C(=O)OCC)[C@@H]1CCCCC1=O,-6.2% [at 11.4 µM] (inactive),
COC(=O)[C@H]1C[C@@H]1[C@H](NC(=O)Oc1ccc(F)cc1)c1ccccc1,,1000 nM (active)
